From PubChem BioAssay
Hits are enriched below; roughly 6.4% of the tested compounds scored in any of these assays.
Gal4-VP16 FLuc – inhibits Gal4-VP16 luciferase reporter, ROR gamma counter-screen; Drosophila S2 Gal4-VP16 UAS-luciferase, luminescence, 20 h; Potency, µM (doses to about 53.6 µM), without a hit: top-dose activity, negative = inhibition, actives largely listed as inhibitors; 310,000 compounds, 3.5% hits;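 further: Gal4-VP16 expression switched on by copper sulfate through the metallothionein promoter; nearly all actives have a fitted effect of over 50% in size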
RORg inh – blocks mouse ROR gamma transcriptional activity. Potency, µM (series often up to 53.6 µM), inactives show at the highest dose activity change, negative = inhibition, most hits filed as inhibitors. Drosophila S2 Gal4-RORgamma UAS-luciferase reporter, 20 h. 310,000 compounds, 5.4% hits; further: nearly all actives have a fitted effect of over 60% in size
Target sequence (P51450 whole entry, looked up, the tested form may be a part): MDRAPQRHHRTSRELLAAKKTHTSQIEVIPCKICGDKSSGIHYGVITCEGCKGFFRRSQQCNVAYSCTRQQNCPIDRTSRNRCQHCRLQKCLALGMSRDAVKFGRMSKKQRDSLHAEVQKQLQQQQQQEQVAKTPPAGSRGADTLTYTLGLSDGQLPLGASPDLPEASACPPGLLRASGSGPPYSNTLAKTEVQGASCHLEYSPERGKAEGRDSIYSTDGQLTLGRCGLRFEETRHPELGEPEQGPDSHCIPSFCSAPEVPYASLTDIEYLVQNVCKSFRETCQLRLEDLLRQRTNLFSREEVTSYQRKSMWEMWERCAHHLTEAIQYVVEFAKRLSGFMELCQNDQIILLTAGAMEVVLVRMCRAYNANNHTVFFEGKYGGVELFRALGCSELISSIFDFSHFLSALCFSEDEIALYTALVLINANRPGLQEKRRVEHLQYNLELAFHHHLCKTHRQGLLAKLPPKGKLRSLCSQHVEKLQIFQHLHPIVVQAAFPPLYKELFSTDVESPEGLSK
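Compounds are pin-transferred onto Drosophila Schneider cells expressing a copper-inducible Gal4–ROR gamma transactivation domain fusion. After 1 hr, copper sulfate is added to 700 uM final; luciferase is read 20 hr later.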
KinaseGlo FLuc – Kinase-Glo luciferase inhibition (counter-screen); Potency, µM (top dose mostly 38.3 µM), inactives show at the highest dose activity change, negative = inhibition, actives largely listed as inhibitors; Kinase-Glo luciferase, ATP luminescence, 8 min; AID 1379; 200,000 compounds, 0.28% hits; further: nearly all actives have a fitted effect of over 60% in size
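Substrate mix (final 50 mM imidazole pH 7.2, 50 mM KCl, 7 mM MgCl2, 10 uM ATP, 0.01% Tween 20, 0.05% BSA) plus pin-tool compound, then Kinase-Glo detection mix; 8 min ambient, luminescence read.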
Starred values were filed as active, the others as inactive; [ ] = remark or other dose. The call rests on the fitted dose curve; in most records, active means well fitted curve in the direction sought with a large enough effect; inconclusive means small, poorly fitted or top-dose-only effect, or another doubt; inactive means no such curve, though single readings can be large; an effect the other way counts as inactive or inconclusive. On the % scale 0 is the no-effect control and ±100 the full control effect; potency means the concentration at half of the fitted maximal effect.

What do the screens show for `CCCn1c(=S)[nH]c2cc(C(=O)N3CCCC(C(=O)OCC)C3)ccc2c1=O` (stereo unspecified)?
Gal4-VP16 FLuc: inconclusive; RORg inh: 11µM*; KinaseGlo FLuc: -4%

What do the screens show for `COC(=O)CCC(=O)NC(=S)Nc1c(C)cccc1C`?
Gal4-VP16 FLuc: inconclusive; RORg inh: inconclusive; KinaseGlo FLuc: -2%

What do the screens show for `Cc1ccc(Nc2nc(-c3cccnc3)nc3ccccc23)cc1`?
Gal4-VP16 FLuc: -4%; RORg inh: 19%

How did c1ccc(-c2ccc3c(c2)c2c4n3CCN=C4CCC2)cc1 do in these assays?
Gal4-VP16 FLuc: inconclusive; RORg inh: 11µM*; KinaseGlo FLuc: -1%

How did CCN(CC)S(=O)(=O)c1ccc2c(c1)N(CC(=O)NCCN1CCOCC1)C(=O)CO2 do in these assays?
Gal4-VP16 FLuc: -8%; RORg inh: -11%

What do the screens show for `O=C(O)c1ccc(COc2ccccc2Cl)cc1`?
Gal4-VP16 FLuc: -2%; RORg inh: 43%; KinaseGlo FLuc: 2%

How did Cc1ccc(OC(=O)CCS(=O)(=O)c2ccc(C)cc2)cc1 do in these assays?
Gal4-VP16 FLuc: -12%; RORg inh: -25%

What do the screens show for `COc1ccc(C(=O)/C(=C/c2cccs2)c2nc3ccccc3o2)cc1`?
Gal4-VP16 FLuc: inconclusive; RORg inh: 3.2µM*; KinaseGlo FLuc: -1%

What do the screens show for `CC(=O)Nc1ccc(NC(=O)COC(=O)c2cnccn2)cc1`?
Gal4-VP16 FLuc: -6%; RORg inh: -1%; KinaseGlo FLuc: 0%

What do the screens show for `O=C(COc1ccc(F)cc1)NN1C(=O)CSC1=S`?
Gal4-VP16 FLuc: 1%; RORg inh: inconclusive; KinaseGlo FLuc: 1%

What do the screens show for `Clc1cccc(Cl)c1/C=C/c1nc2ccccc2[nH]1`?
Gal4-VP16 FLuc: inconclusive; RORg inh: 11µM*; KinaseGlo FLuc: -22%

What do the screens show for `c1cc(Nc2cccc3nccnc23)c2nccnc2c1`?
Gal4-VP16 FLuc: 1.1µM*; RORg inh: 0.28µM*; KinaseGlo FLuc: -6%

What do the screens show for `CC1CCCN(C(=O)CNC(=O)c2ccco2)C1` (stereo unspecified)?
Gal4-VP16 FLuc: 12%; RORg inh: 38%

Results for Cc1nn2c([nH]c(=O)c3ccccc32)c1C=O ?
Gal4-VP16 FLuc: 11µM*; RORg inh: 4.5µM*; KinaseGlo FLuc: -4%

Results for CSCC[C@H](NC(=O)c1ccc2c(c1)OCO2)c1nnc2ccccn12 ?
Gal4-VP16 FLuc: -8%; RORg inh: -17%

What do the screens show for `CCCCN(CC)S(=O)(=O)c1ccc(C(=O)Nc2nnc(-c3ccccc3Cl)o2)cc1`?
Gal4-VP16 FLuc: 0.79µM*; RORg inh: inconclusive; KinaseGlo FLuc: -4%

Results for COc1cccc2c1nc(C)c1cc(C)oc12 ?
Gal4-VP16 FLuc: -16%; RORg inh: -77%; KinaseGlo FLuc: -2%

Results for Cc1ccc(C)c(C(=O)COC(=O)CN2C(=O)C3C4C=CC(C4)C3C2=O)c1 (stereo unspecified) ?
Gal4-VP16 FLuc: -22%; RORg inh: -3%

Results for O=C(Nc1nnc(C2CC2)s1)c1ccc(Cl)c(S(=O)(=O)N2CCc3ccccc3C2)c1 ?
Gal4-VP16 FLuc: inconclusive; RORg inh: inconclusive; KinaseGlo FLuc: -1%

How did C/C(=N\NC(=O)c1ccccc1O)C1C(=O)c2ccccc2C1=O do in these assays?
Gal4-VP16 FLuc: 3.2µM*; RORg inh: 3.5µM*; KinaseGlo FLuc: -4%

Results for Cc1ccc(C)n1-c1ccc(C(=O)NN)s1 ?
Gal4-VP16 FLuc: 3%; RORg inh: -9%; KinaseGlo FLuc: 2%

What do the screens show for `O=C(NC(=S)N(CC1CCC1)CC1CCCO1)c1cccc([N+](=O)[O-])c1` (stereo unspecified)?
Gal4-VP16 FLuc: 0.28µM*; RORg inh: 56µM*; KinaseGlo FLuc: -2%

What do the screens show for `COc1ccccc1-c1cc(C(=O)Nc2cccnc2Cl)no1`?
Gal4-VP16 FLuc: -2%; RORg inh: 1%

Results for Cn1c(=O)c(=O)n(C)c2cc(S(=O)(=O)NCCOc3ccccc3Cl)ccc21 ?
Gal4-VP16 FLuc: 19%; RORg inh: -22%; KinaseGlo FLuc: -2%

Results for COc1cc(C(=O)Nc2nc(C)c(Cc3ccc4c(c3)OCO4)s2)cc(OC)c1OC ?
Gal4-VP16 FLuc: inconclusive; RORg inh: 7.9µM*; KinaseGlo FLuc: 0%

How did Cc1cc([N+](=O)[O-])ccc1NC(=S)NC(=O)C(c1ccccc1)c1ccccc1 do in these assays?
Gal4-VP16 FLuc: 10µM*; RORg inh: 7.9µM*; KinaseGlo FLuc: -2%

Results for CCN=C(NS(=O)(=O)c1ccc(Br)cc1)c1ccc(Cl)cc1 ?
Gal4-VP16 FLuc: -10%; RORg inh: 20%; KinaseGlo FLuc: 0%

Results for Cc1c(C(=O)NC(=S)NCC(C)C)oc2ccccc12 ?
Gal4-VP16 FLuc: inconclusive; RORg inh: -30%; KinaseGlo FLuc: -2%

What do the screens show for `Cc1[nH]n(-c2ccccc2)c(=O)c1/C=C1/C=c2ccccc2=N1`?
Gal4-VP16 FLuc: inconclusive; RORg inh: 31%; KinaseGlo FLuc: 1%

Results for COC(=O)[C@@]1(Cc2ccc(OC)cc2)[C@@H]2[C@@H](CC(=O)[C@H]2CC(=O)C(=O)N2CCCC2)CN1C(=O)c1ccccc1 ?
Gal4-VP16 FLuc: 4%; RORg inh: -16%; KinaseGlo FLuc: -2%

What do the screens show for `O=C(N[C@@H](Cc1ccccc1)C(=O)N1CCC2(CC1)NCCc1[nH]cnc12)c1cccc(F)c1`?
Gal4-VP16 FLuc: 1%; RORg inh: 4%

Results for CN1C(=O)/C(=C/c2cn(CC(=O)NCc3ccco3)c3ccccc23)NC1=S ?
Gal4-VP16 FLuc: 6%; RORg inh: -20%; KinaseGlo FLuc: 0%

How did CCc1cccc(C)c1NC(=S)N(CCN(C)C)Cc1cccs1 do in these assays?
Gal4-VP16 FLuc: -9%[10 µM]; RORg inh: 11µM*; KinaseGlo FLuc: 0%

What do the screens show for `CCn1ncc(NC(=O)Nc2cccc(C(F)(F)F)c2)c1C(N)=O`?
Gal4-VP16 FLuc: 14%; RORg inh: 33%; KinaseGlo FLuc: 1%

What do the screens show for `Cc1ccc(NC(=S)N2CCCCC2)cc1C`?
Gal4-VP16 FLuc: inconclusive; RORg inh: 4.5µM*

What do the screens show for `CC(C)OCC(O)CCc1n[nH]c(=S)n1-c1ccccc1` (stereo unspecified)?
Gal4-VP16 FLuc: 1%; RORg inh: 1%; KinaseGlo FLuc: -1%

What do the screens show for `COc1ccc(/C=C/C(=O)Nc2cccc(S(=O)(=O)N3CCCC3)c2)cc1OC`?
Gal4-VP16 FLuc: 0%; RORg inh: inconclusive; KinaseGlo FLuc: -1%

Results for CN1CCN(C(=O)c2cc([N+](=O)[O-])ccc2Cl)CC1 ?
Gal4-VP16 FLuc: 4%; RORg inh: -19%

Results for Cc1c(O)nc(SCC(=O)Nc2nccs2)n(-c2ccccc2F)c1=O ?
Gal4-VP16 FLuc: 5%; RORg inh: -4%

Results for CC1=NOC(=O)/C1=C\c1ccc(-c2ccc(Br)cc2)o1 ?
Gal4-VP16 FLuc: inconclusive; RORg inh: inconclusive; KinaseGlo FLuc: -8%

Results for O=C(NP(=O)(N1CCCC1)N1CCCC1)C1=C(N2CCOCC2)/C(=C/c2cccc([N+](=O)[O-])c2)CC1 ?
Gal4-VP16 FLuc: 4%; RORg inh: -77%; KinaseGlo FLuc: 1%

What do the screens show for `CCN(CC)C(=S)SCC(=O)Nc1ccc(S(N)(=O)=O)cc1`?
Gal4-VP16 FLuc: 18%; RORg inh: 4%; KinaseGlo FLuc: -2%
